Source: PubChem BioAssay (several laboratories)
MazF activator = MazEF (E. coli) toxin RNase activation | P0AE70 | FAM/BHQ RNA-DNA oligo cleavage fluorescence, 5 h | activation, % at 20 µM | 350,000 tested, 0.32% active | AID 504720; in the data active means activation above about 50%
Target sequence (P0AE70 whole entry, looked up): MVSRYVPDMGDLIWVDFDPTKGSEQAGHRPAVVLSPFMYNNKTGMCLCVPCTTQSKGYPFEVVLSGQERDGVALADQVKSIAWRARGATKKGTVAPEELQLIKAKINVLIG
CCHF vOTU inh = blocks the CCHF virus ovarian tumor domain protease; CCHFV vOTU protease, Pep-AMC fluorescence; inhibition, % at 11.5 µM; 370,000 tested, 0.55% active; in the data active means inhibition above about 30%; further: 0% = vehicle wells with enzyme and 100% = no enzyme wells
VHR inh abs = inhibitors of human VHR1 phosphatase (DUSP3); inhibition, % at 13.3 µM; 290,000 tested, 0.52% active; P51452; recombinant VHR phosphatase, pNPP absorbance; in the data active means inhibition above about 50%
Target sequence (P51452 whole entry, looked up): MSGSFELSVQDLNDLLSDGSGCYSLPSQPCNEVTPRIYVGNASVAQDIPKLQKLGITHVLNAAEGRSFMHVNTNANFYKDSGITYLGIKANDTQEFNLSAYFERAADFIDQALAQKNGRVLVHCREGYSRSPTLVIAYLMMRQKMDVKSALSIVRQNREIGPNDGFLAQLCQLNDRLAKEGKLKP
Vc quorum ag-1 = inducers of Vibrio cholerae quorum light production without autoinducers; V. cholerae BH1578 lux reporter, luminescence, 6 h; activation, % at 18.7 µM; 350,000 tested, 0.16% active; AID 588436; in the data active means activation mostly above about 9.7%, no sharp cut-off
Y pestis TopoI = Y. pestis Topo-I inhibition via cleavage products | Y. pestis Topo-I cleavage product accumulation, plate reader | activity, % at 10 µM | 360,000 tested, 0.064% active | AID 504884; in the data active means activity above about 50%, passing the limit was not always enough
PrPC TRFRET = inhibitors of human cell surface prion protein PrPC. P04156. TR-FRET read-out. inhibition, % at 13.8 µM. 370,000 tested, 0.43% active; in the data active means inhibition above about 24%; further: 0% = median of the test wells and 100% = reference compound wells
Vc quorum ag-2 = quorum light induction in BH1578 reporter strain; 620 tested, under 10 active; shares compounds with Vc quorum ag-1; V. cholerae BH1578 lux reporter, luminescence, 6 h; activation, % at 50 µM; call rule not given here
* hit, by the source's call; i = inactive; · = no result shown; + = active, no number. A selection: hits, their analogues and other compounds. The true share with any hit is near 1.8%.

SMILES | MazF activator | CCHF vOTU inh | VHR inh abs | Vc quorum ag-1 | Y pestis TopoI | PrPC TRFRET | Vc quorum ag-2
COc1ccc(N2CCN(CC(=O)Nc3c(C)cc(C)cc3C)CC2)cc1 | 0 | -1 | 4 | 12 | 3 | 0 | 0
COc1ccccc1NC(=O)COc1ccc2c(c1)OCO2 | -22 | 3 | 2 | 105* | -6 | 11 | 212
CCCCNC(=O)c1nc(C2CCN(S(=O)(=O)c3ccc(Cl)cc3)CC2)oc1-c1ccccc1 | · | -8 | · | · | · | -9 | ·
CC(=O)Nc1cccc(NC(=O)CSc2nc(=O)n(CCN3CCOCC3)c3c2CCC3)c1 | -7 | -1 | · | -1 | 10 | 2 | ·
O=C(NCc1cccs1)C1CCN(S(=O)(=O)c2cccc3ccccc23)CC1 | · | 0 | · | · | · | -7 | ·
O=C(CCn1nnc(-c2cccs2)n1)N1CCCC1 | · | -2 | · | · | · | 1 | ·
COc1ccc(C(=O)NNS(=O)(=O)c2ccccc2)cc1 | -1 | 2 | 2 | i | -12 | -4 | ·
CC12C=CC(=O)C=C1CCC1C2C(O)CC2(C)C1CCC2(O)C(=O)CO (centres undefined) | 5 | -3 | · | i | 17 | 5 | ·
Cc1ccc(NC(=O)NCc2cccnc2)cc1 | 3 | 1 | 19 | -3 | 3 | -10 | ·
Nc1c(C(=O)Nc2nccs2)sc2nc(-c3cccs3)cc(C(F)(F)F)c12 | 115* | -36 | 19 | i | -5 | 2 | ·
C=CCn1cnc2c(c1=O)c1nc3ccccc3nc1n2/N=C/c1cccc(OC)c1OC | -6 | -11 | 101* | 8 | -2 | 7 | ·
CCN(CC)c1ccc(CNc2nnnn2C)cc1 | 7 | -13 | 40 | + | -7 | -5 | i
C=CCN1C(=O)c2ccc(C(=O)N(CC)CC(=O)Nc3cc(Cl)ccc3C)cc2C1=O | -7 | -2 | · | 15* | 9 | 0 | 0
CSCCC(NC(=O)c1ccccc1Br)C(=O)N1CCN(C/C=C/c2ccccc2)CC1 (centres undefined) | 5 | 12 | · | -3 | 35 | -7 | ·
COCCNC(=O)c1cnn2c1NC(c1ccco1)CC2C(F)(F)F (centres undefined) | 7 | 4 | 13 | 17* | -1 | 9 | 0
CCN1CCCC1CNC(=O)c1cc(OC)c(OC)c(OC)c1 (centres undefined) | 5 | 0 | 24 | 3 | 5 | -2 | 1
CC1CC(C)CN(c2ccc(NS(=O)(=O)c3ccccc3)cc2C(=O)O)C1 (centres undefined) | 0 | -1 | -19 | -1 | 7 | -8 | ·
COc1ccccc1Nc1nnc(C)c(=O)[nH]1 | 0 | 8 | 18 | i | 13 | -8 | ·
O=C(CNC(=O)c1ccccc1)NCCc1ccc(O)c(O)c1 | · | 14 | 59* | i | -1 | -9 | ·
COc1ccc(S(=O)(=O)N2CCCC(C(=O)NCc3ccncc3)C2)cc1 (centres undefined) | 4 | 1 | 10 | 32* | -7 | 6 | 0
COc1ccc(OCC(=O)Nc2ccccc2OC)cc1 | -21 | 11 | -1 | 29* | 2 | 10 | 175
COCc1cc(N2CCNC[C@H]2C)ccc1N1CCN(Cc2ccccc2)[C@H](C)C1 | · | 2 | · | · | · | -1 | ·
CCOc1ccc2oc(C(=O)OCC(=O)N(CC(C)C)c3c(N)n(Cc4ccccc4)c(=O)[nH]c3=O)c(C)c2c1 | -11 | 6 | · | -1 | 18 | 2 | ·
CCN(CC(=O)Nc1ccccc1OC)C(=O)c1ccc2[nH]c3c(c2c1)CC(C)CC3 (centres undefined) | -9 | 14 | · | i | 20 | -2 | ·
Cc1[nH]c2ccc3c(ncn3CCC#N)c2c1C | 9 | -5 | 2 | 14 | -6 | 0 | 1
SMILES | MazF activator | CCHF vOTU inh | VHR inh abs | Vc quorum ag-1 | Y pestis TopoI | PrPC TRFRET | Vc quorum ag-2
CCOc1ccc(Cl)cc1-c1cc(C(=O)Nc2ccc(OC)cc2OC)[nH]n1 | · | -8 | · | i | 5 | 13 | ·
Cc1noc(C)c1COc1ccc(C(=O)NCC(c2c(F)cccc2Cl)N(C)C)cc1 (centres undefined) | 1 | 16 | · | 19 | 1 | 5 | 0
C[C@@H]1COc2cccc(F)c2S(=O)(=O)N1C | · | -5 | · | · | · | -8 | ·
Cc1cc(C)c(S(=O)(=O)Nc2ccccn2)c(C)c1 | 1 | -9 | -8 | 52* | -2 | 4 | 0
CC(=O)c1cccc(NC(=O)CSc2nc(=O)n(CCN3CCOCC3)c3c2CCCC3)c1 | 0 | 1 | · | 12 | 9 | -4 | 1
CN(Cc1ccco1)S(=O)(=O)c1ccc2c(c1)CCN2C(=O)CC(C)(C)C | · | 6 | · | · | · | 3 | ·
CCS(=O)(=O)N1CCN(C(=O)CCC2CCCC2)CC1 | 7 | -12 | -9 | 28* | 9 | -1 | 6
O=C(O)c1ccc(NCc2cccs2)cc1 | 1 | -7 | -18 | 0 | 9 | 19 | ·
Cc1ccc(S(=O)(=O)Nc2ccccc2F)cc1C(=O)NCCCN1CCCC1=O | 3 | -7 | 29 | 14 | -1 | -1 | 0
Cc1cc(NS(=O)(=O)c2c(C)[nH]c(=O)[nH]c2=O)ccc1Br | -13 | 4 | -15 | 0 | 7 | -2 | ·
Cc1nnc(NC(=O)c2cccc(S(=O)(=O)N3CCc4ccccc43)c2)s1 | -6 | -4 | -6 | 18 | -2 | 0 | 0
CN=c1scc(-c2ccccc2F)n1/N=C(\C)c1cccnc1 | -1 | 22 | 58* | i | 4 | 18 | ·
O=C1C(=O)N(C2CCS(=O)(=O)C2)C(c2cccc(O)c2)/C1=C(/O)c1ccc(Cl)cc1 (centres undefined) | 2 | 20 | 10 | i | 2 | 1 | ·
COc1ccc(OC)c(Nc2nnc(C)c(=O)[nH]2)c1 | 4 | 6 | 19 | · | · | 14 | ·
Cc1cccc(C(=O)OC(C)C(=O)NCC2CCCCC2)c1O (centres undefined) | -3 | -1 | · | 1 | 0 | -3 | ·
CN(C)C=Nc1ccccc1C1C=NNC1=O (centres undefined) | · | · | 28 | · | · | · | ·
CCOC(=O)c1sc(NC(=O)Nc2ccccc2Cl)cc1C | 7 | 19 | -7 | 0 | -30 | 14 | ·
CCC(NC(=O)Nc1nccs1)(C(F)(F)F)C(F)(F)F | 5 | 1 | 41 | 17* | -2 | 1 | 1
COc1cc(Cn2c3ccc(NC(=S)NCc4ccc(C)cc4)cc3c(=O)n2C)ccc1F | · | -59 | · | 0 | 13 | 8 | ·
N#Cc1c(NC(=S)NC(=O)c2ccccc2)sc2c1CCC2 | 17 | 2 | -4 | 0 | 2 | -2 | ·
O=C(N/C(=C/c1cccc(Br)c1)C(=O)N1CCCCC1)c1ccco1 | 1 | 4 | · | -6 | 13 | -4 | ·
CCOC(=O)CC(=O)Nc1nnc(C(C)C)s1 | 3 | -7 | 4 | 17* | -1 | 1 | 0
COc1ccc(C2N(c3ccccn3)C(=O)C3CCCN32)c(OC)c1 (centres undefined) | 5 | -11 | -1 | i | -5 | 3 | ·
